# Laboratory results reported in PubChem BioAssay AID1851 (National Center for Advancing Translational Sciences (NCATS), 2009).
# Several values for one entry are separate records, joined by “and”; a condition that tells them apart may be missing. Equal entries are not always repeated. Screen size: about 16,000 compounds; about 2,600 (16%) were called active. Another 20% or so got no clear call; they are omitted. Calls come from the whole dose curve; as a rule, active = well fitted curve in the direction sought with a large enough effect; inconclusive = small, poorly fitted or top-dose-only effect, or effect the other way; inactive = no such curve, though single readings can be large or run the other way. The list is a sample of the results.
# Biological target: Cytochrome P450 2D6 (Homo sapiens) (UniProt P10635)
# Test: Cytochrome panel assay with activity outcomes
# Conditions: recombinant CYP, pro-luciferin dealkylation, luminescence, p450-cyp2d6; series mostly up to 57.1 µM
# % is set by controls: 0 for no effect and ±100 for the full control effect.
# Sequence of Cytochrome P450 2D6 (Homo sapiens) (P10635 whole entry, looked up): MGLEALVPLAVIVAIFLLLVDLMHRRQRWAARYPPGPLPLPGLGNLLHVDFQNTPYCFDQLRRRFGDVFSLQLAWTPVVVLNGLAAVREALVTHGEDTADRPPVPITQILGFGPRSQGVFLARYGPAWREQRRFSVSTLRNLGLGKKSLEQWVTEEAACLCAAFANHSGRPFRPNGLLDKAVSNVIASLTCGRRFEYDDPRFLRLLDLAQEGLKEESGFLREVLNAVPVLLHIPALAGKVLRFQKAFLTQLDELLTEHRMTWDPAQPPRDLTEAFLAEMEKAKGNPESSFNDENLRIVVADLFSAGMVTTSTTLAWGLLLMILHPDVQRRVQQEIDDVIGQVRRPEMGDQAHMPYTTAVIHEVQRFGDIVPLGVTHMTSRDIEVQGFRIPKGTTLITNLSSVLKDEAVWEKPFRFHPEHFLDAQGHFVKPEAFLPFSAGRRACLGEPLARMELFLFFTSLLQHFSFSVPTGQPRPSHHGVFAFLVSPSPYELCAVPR
Structure (SMILES),AC50,"activity, negative = inhibition"
CO[C@@H]1/C=C\O[C@]2(C)Oc3c(C)c(O)c4c(O)c(cc(O)c4c3C2=O)NC(=O)/C(C)=C\C=C/[C@H](C)[C@@H](O)[C@H](C)[C@H](O)[C@H](C)[C@H](OC(C)=O)[C@@H]1C,–,11.7% [at 11.4 µM] (inactive)
Nc1c(N=Nc2cccc(Cl)c2)c(=O)[nH]n1-c1ccccc1,inactive,–
Cc1ccc(-c2nc(-c3nccc4ccccc34)oc2-c2ccccc2)cc1,–,-9.6% [at 11.4 µM] (inactive)
Cn1c(=O)c(-c2ccc(Cl)cc2)nc2cnc(Oc3ccccc3)nc21,inactive,–
COc1ccc(C(=O)NC2CCN(C(=S)Nc3cccc(C)c3)CC2)cc1,inactive,–
C=CCNC(=O)c1cccn1-c1ccsc1C(=O)OC,inactive,–
CN(C)C(=O)c1ccc(-n2nc(C(F)(F)F)c3c2CCCC3)cc1,8.91 µM (active),–
NC(=O)CSc1nc2sc(-c3ccccc3)cc2c(=O)n1N,inactive,–
O=C1c2ccccc2C(=O)N1C[C@]1(C(=O)O)NCCS1(=O)=O,–,7.33% [at 11.4 µM] (inactive)
Cc1ccc(C(=O)Nc2ccc(Cc3ccncc3)cc2)cc1[N+](=O)[O-],1.41 µM (active),–
C/C(=N\NC(N)=S)c1ccc[nH]1,–,7.95% [at 11.4 µM] (inactive)
CCOC(=O)N1CCN(S(=O)(=O)c2ccc(C(=O)Nc3ccc(F)cc3F)cc2)CC1,inactive,–
Cc1cc(C2C(C#N)=C(N)Oc3n[nH]c(C)c32)c(C)s1 (stereo unspecified),inactive,–
CCOC(=O)c1c(NC(=O)c2c(C)noc2C)sc2c1CCCCC2,inactive,–
COc1cccc(-c2nccc(NCc3cnc(C)cn3)n2)c1,inactive,–
O=C(c1ccccc1NS(=O)(=O)c1cccc([N+](=O)[O-])c1)N1CCOCC1,inactive,–
Cc1onc(-c2ccccc2Cl)c1C(=O)Nc1nnc(Cc2ccc(Cl)cc2)s1,inactive,–
CCCNC(=O)OC[C@@H]1O[C@H](CCO/N=C(\C)CCN2CCCc3nc(C)c(C)cc32)C=C[C@@H]1Oc1ccc(OC)cc1,–,-18.3% [at 11.4 µM] (inactive)
COc1cc(OC)c(NC(=S)Nc2cccc(C(C)=O)c2)cc1Cl,15.8 µM (active),–
COC(=O)c1cccc(C(=O)Nc2ccc(C)cc2)n1,inactive,–
COc1ncc2nc(-c3cc(F)cc(F)c3)c(=O)n(C3CC3)c2n1,inactive,–

Structure (SMILES),AC50,"activity, negative = inhibition"
CCC1Oc2ccccc2N(CC(=O)NCCCN2CCCCC2C)C1=O (stereo unspecified),3.16 µM (active),–
N#Cc1cccc(NC(=O)N2CC3(CCN(C(=O)c4ccco4)CC3)C2)c1,inactive,–
COCCN(C(=O)C(C)C)c1nnc(-c2ccc(C)cc2)s1,inactive,–
O=C(NCCCN1CCN(Cc2ccccc2)CC1)C1CCN(S(=O)(=O)N2CCCC2)CC1,3.98 µM (active),–
CN(C)c1ccc(-c2nccc(NCc3ccccc3)n2)cc1,3.16 µM (active),–
COC(=O)[C@H]1C[C@@H]1[C@H](NC(=O)OCc1ccccc1)c1ccccc1,inactive,–
COc1ccccc1OCc1ccc(C(=O)N(C)C)o1,inactive,–
CN(Cc1ccccc1)c1nc(-c2ccc([N+](=O)[O-])cc2)nc2ccccc12,inactive,–
O=C(NNc1nc2ccccc2s1)c1ccccc1F,inactive,–
N[C@@H]1CONC1=O,inactive,–
CCc1cc(C(=O)NNC(=S)NCC2CCCO2)cs1 (stereo unspecified),inactive,–
CCOc1ccccc1NC(=O)CCC(=O)O,inactive,–
COc1ccc(-c2nc3c([nH]2)c(=O)n(C)c(=O)n3C)c(OC)c1,inactive,–
O=C(Oc1ccc(C(=S)N2CCOCC2)cc1Br)c1cc(Cl)ccc1Cl,inactive,–
CCNc1ncc2nc(C)c(=O)n(CCc3ccccc3)c2n1,inactive,–
CCN(C1CCCCC1)S(=O)(=O)c1ccc(S(=O)(=O)NCc2ccncc2)cc1,7.94 µM (active),–
Nc1cc(N)nc(SCC(=O)c2ccccc2)n1,inactive,–
O=C(NCc1ccc(F)cc1)C1CCN(S(=O)(=O)N2CCCCC2)CC1,inactive,–
Cc1ncc(N=Nc2ccccc2Cl)c(-c2ccccc2)n1,inactive,–
C/C(CCN1CCc2nc(-c3ccccc3)c(-c3ccccc3)cc2C1)=N\O[C@@H](C)c1cn([C@H](CO)Cc2ccccc2)nn1,–,-8.59% [at 11.4 µM] (inactive) and -16.7% [at 11.4 µM] (inactive)
COc1ccc(Oc2ncc3nc(-c4cc(F)cc(F)c4)c(=O)n(C)c3n2)cc1,inactive,–

Structure (SMILES),AC50,"activity, negative = inhibition"
O=c1c(CCc2ccccc2)nc2cnc(Oc3ccccc3)nc2n1C1CC1,inactive,–
COc1ncc2ncc(=O)n(C)c2n1,inactive,–
CC1(C(=O)CSc2nc3ccccc3s2)CCC(=O)O1 (stereo unspecified),inactive,–
COc1ccccc1CNc1ncnc2ccc(-c3ccccc3CN(C)C)cc12,2.51 µM (active),–
CN(Cc1cc2ccccc2[nH]c1=O)S(C)(=O)=O,inactive,–
COc1ccc(Oc2ncc3nc(-c4ccc(Cl)cc4)c(=O)n(C)c3n2)cc1,inactive,–
O=C1CCC(c2ccc(-n3ccnc3)cc2)=NN1,2.51 µM (active),–
S=C1SCN(CCN2CCOCC2)CN1Cc1ccccc1,12.6 µM (active),–
COc1ccc(CNc2ncncc2-c2ccc(N(C)C)cc2)c(OC)c1,10 µM (active),–
COc1ccc(NCc2nnc(SCc3ccccc3)n2-c2ccc(OC)cc2)cc1,inactive,–
Cc1c(N(C)CS(=O)(=O)O)c(=O)n(-c2ccccc2)n1C,–,10.2% [at 25.6 µM] (inactive)
CN1CC[C@H](CN2c3ccccc3Sc3ccccc32)C1,0.126 µM (active),–
CCCCN(CC)S(=O)(=O)N1CCC(C(=O)NCCCN2CCOCC2)CC1,inactive,–
O=c1[nH]c(=S)[nH]c(-c2ccccc2)c1Cc1c(O)ccc2ccccc12,–,-6.41% [at 11.4 µM] (inactive)
O=C(Nn1cc(C(=O)N2CCN(c3ccccc3F)CC2)c2ccccc2c1=O)c1cnccn1,inactive,–
CCNc1nc(Sc2ccc(C)cc2)cc(C(F)(F)F)n1,inactive,–
COc1cccc(-c2[nH]nc3c2C(c2ccsc2)C(C#N)=C(N)O3)c1 (stereo unspecified),inactive,–
CNC(=O)[C@@H]1O[C@@H](n2cnc3c(NCc4ccc(N)cc4)ncnc32)[C@@H](O)[C@H]1O,inactive,–
CCOC(=O)C(=CNc1ncccc1C)C(=O)OCC,8.91 µM (active),–
